Screening data as filed in PubChem.
Compounds with a hit are over-represented: about 2.4% of the library has one in this group of screens.
SENP7 block: blocks the human protease SENP7; Q9BQF6; recombinant SENP7, Z-RLRGG-aminoluciferin luminescence, 40 min; inhibition, % at 5 µM; hit rate 1.5% among 330,000;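 active means inhibition above about 50% at the single test dose, limit read from the data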;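 further: plate controls were DMSO with enzyme for no effect and no enzyme buffer wells for full effect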
Target sequence (Q9BQF6 706-1050 limits assumed): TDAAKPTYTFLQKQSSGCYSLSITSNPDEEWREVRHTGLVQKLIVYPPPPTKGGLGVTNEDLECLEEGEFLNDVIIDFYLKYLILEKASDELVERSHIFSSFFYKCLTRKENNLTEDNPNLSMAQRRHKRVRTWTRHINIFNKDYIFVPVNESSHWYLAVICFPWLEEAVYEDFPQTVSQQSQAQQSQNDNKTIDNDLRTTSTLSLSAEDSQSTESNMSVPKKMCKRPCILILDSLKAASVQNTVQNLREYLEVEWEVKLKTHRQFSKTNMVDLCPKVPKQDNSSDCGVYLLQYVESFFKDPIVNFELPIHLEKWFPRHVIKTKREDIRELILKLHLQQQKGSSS
SENP8 block-1: blocks human SENP8 cleavage of Nedd8 substrate; hit rate 0.64% among 360,000; inhibition, % at 20 µM; Q96LD8; recombinant SENP8, Nedd8 substrate fluorescence; in the data active means inhibition mostly above about 40%, no sharp cut-off; inactive means mostly below about 27%
Target sequence (Q96LD8 whole entry, looked up): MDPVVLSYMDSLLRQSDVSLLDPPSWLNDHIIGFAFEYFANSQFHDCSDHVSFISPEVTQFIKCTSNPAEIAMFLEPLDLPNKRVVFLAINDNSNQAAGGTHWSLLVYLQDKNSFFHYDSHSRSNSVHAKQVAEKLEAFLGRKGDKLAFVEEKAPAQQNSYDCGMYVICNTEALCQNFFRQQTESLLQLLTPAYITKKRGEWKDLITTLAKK
SENP6 block: inhibitors of human SENP6 protease. AID 2599. Recombinant SENP6 catalytic domain, aminoluciferin luminescence. inhibition, % at 10 µM. hit rate 1.8% among 330,000;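 active means inhibition above about 50% at the single tested dose, limit read from the data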;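 further: plate controls were DMSO wells with enzyme for no effect and DMSO wells lacking enzyme for full effect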
Platelet DG rel: modulates dense granule release in human platelets. inhibition, %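 (compounds screened at 7.5 µM in platelet-rich plasma)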. human platelet-rich plasma, SFLLRN dense granule ATP release, luminescence. AID 1663. hit rate 0.22% among 300,000;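 active means mean replicate score, as percent of positive control, at or above 50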
SENP8 block-2: blocks the human protease SENP8. hit rate 1.2% among 330,000. Q96LD8. inhibition, % at 10 µM. purified SENP8, Z-RLRGG-aminoluciferin cleavage, luminescence. AID 2540; in the data active means inhibition above about 50%
* = called active by the depositor; i = inactive; · = no result shown.

SMILES	SENP7 block	SENP8 block-1	SENP6 block	Platelet DG rel	SENP8 block-2
COc1cc(C=NNc2ccc(S(=O)(=O)Nc3ccccc3C(=O)O)cc2[N+](=O)[O-])ccc1O	-8	46*	0	·	-16
Cc1[nH]n(-c2ccc([N+](=O)[O-])cc2)c(=O)c1C=NCCN1CCN(C(=O)c2ccc(F)cc2)CC1	90*	14	91*	4	67*
Brc1ccc(-c2nnc(-c3ccco3)o2)cc1	60*	-208	81*	-51	66*
Cc1nc(N)sc1N=Nc1ccccc1C(F)(F)F	5	19	18	5	-8
CC1=C(C(=O)N2CCCCCC2)CC(CC(=O)NC2CCCC2)C(=O)N1Cc1ccc(C(C)(C)C)cc1 (configuration not stated)	·	15	·	·	·
CC(=O)OC(C(=O)Nc1nccs1)c1ccccc1 (configuration not stated)	1	13	1	-4	5
C/C(=N/NC(=O)c1cc2ccccc2cc1O)c1ccco1	47	-74	74*	19	52*
O=C(COC(=O)c1ccco1)Nc1nc2c(F)c(F)c(F)cc2s1	2	-19	-14	-3	5
COc1ccc(CNCc2ccc3ccccc3c2)c(OC)c1	-5	11	2	7	-7
Cn1c(=O)c2cc(NC(=O)Nc3cccnc3)ccc2n1Cc1cccc(C(F)(F)F)c1	·	i	·	·	·
O=c1c(-c2cccs2)nc2ccccc2n1C(c1ccccn1)c1nc2ccccc2[nH]1 (configuration not stated)	·	-416	·	·	·
CCc1ccc(/C=C\C(=O)N2CCCC2)cc1	0	6	1	12	-6
O=C1/C(=C\c2cc(Br)cc(Br)c2O)SC(=S)N1Cc1ccccc1	-5	40*	13	-3	4
CN1CCSc2ccc(C(=O)NCc3ccccc3F)cc21	0	-449	6	73*	-10
O=[N+]([O-])c1ccc(Cl)c2c1C1C=CCC1C(c1ccccn1)N2 (configuration not stated)	0	42*	9	8	-6
COC(=O)C1CCN(C2=C(NS(=O)(=O)c3ccc(Cl)cc3)C(=O)c3ccccc3C2=O)CC1	20	40*	-8	0	6
COc1ccccc1C(=O)Nc1nc2ccccc2s1	100*	-171	100*	73*	97*
O=S(=O)(N=C1C=CC(=NS(=O)(=O)c2ccccc2)c2ccccc21)c1ccccc1	·	74*	·	·	·
CC(C)/C(=N\NS(=O)(=O)c1ccc(Br)cc1)c1cccs1	-3	19	-5	3	2
CCOC(=O)N1CCC(N2C(=O)c3ccc(C(=O)Nc4ccc(OC)c(OC)c4)cc3C2=O)CC1	-3	13*	14	-5	5
Cc1cccc(NC(=O)CCCNC(=O)c2ccc(Cl)cc2)n1	-1	4	5	54*	-1
COc1ccccc1N1CC(C(=O)OCC(=O)c2c(N)n(C)c(=O)n(C)c2=O)CC1=O (configuration not stated)	·	18	·	·	·
CN1C(=O)/C(=C2\SC(N)=NC2=O)c2ccccc21	-6	43*	-9	3	8
COc1ccccc1C(=O)Nc1ccc(C2=NNC(=O)CC2C)cc1 (configuration not stated)	0	-89	-8	88*	-11
CCc1ccc2c(c1)c(N=NC1=NC(=O)CS1)c(O)n2CC	0	42*	-32	0	-7
SMILES	SENP7 block	SENP8 block-1	SENP6 block	Platelet DG rel	SENP8 block-2
O=C(Cc1ccccc1)NC1(O)C(=O)c2ccccc2C1=O	13	50*	42	-10	30
CCCCCCCCC[n+]1cccc2c3ccccc3ccc21	10	-477	-16	87*	-12
CCOC(=O)C1(Cc2cccc(Cl)c2)CCCN(C(=O)CN2C(=O)CSC2=O)C1 (configuration not stated)	-1	5	-7	-7	4
CC(=O)c1ccc(N(C)C)cc1	-15	1	-10	-1	-6
Cc1nc2oc3ccc(F)cc3c(=O)c2cc1C(=O)O	20	-29	17	4	6
Nc1nc2ccccc2n1C(=O)c1ccco1	·	-2	·	13	·
Cc1cc(NC(=O)c2cc(-c3cccs3)on2)no1	7	4	-5	-1	-1
O=C(C1=C(c2ccccc2)C(=O)c2ccccc2C1=O)c1ccccc1	·	35	·	-20	·
O=C1C=C(Nc2cccnc2)c2ccccc2C1=O	·	91*	·	·	·
Cc1ccc2nc(-c3ccc(NC(=O)CSc4nc(N)cc(=O)[nH]4)cc3)sc2c1	2	-418	17	0	10
Cc1nn(-c2ccccc2)c2c1C(c1ccccc1)C(C#N)=C(N)O2 (configuration not stated)	52*	2	46	1	4
CCOC1OC2C(CO)OC(n3cnc4c(N)ncnc43)C2O1 (configuration not stated)	5	8	-11	74*	0
CC(=O)Nc1cccc(N2C(=O)CC(Cc3ccccc3)C2=O)c1 (configuration not stated)	5	13	19	57*	12
Cc1ccsc1/C=N\NC(=O)c1n[nH]c2c1CCC2	93*	11	92*	36	85*
COc1ccc(S(=O)(=O)N2CCOCC2)cc1NC(=O)CN1CCCc2ccccc21	-13	10	-2	·	-7
CCOC(=O)/C=C1/SCC(=O)N1CCOc1cccc(Br)c1	·	-2	·	·	·
O=C(O)c1ccc(N/N=C/c2ccc3nccnc3c2)cc1	100*	16	98*	56*	97*
O=C(NC(=S)NCCc1ccccc1)c1cccc(Cl)c1	-11	12	-15	-9	0
O=C1/C(=C\c2ccccc2)CCc2c1[nH]c1ccccc21	32	-95	37	2	10
Cc1cc2ncc(-c3ccc(Cl)cc3)cn2n1	30	2	-1	9	39
COc1n[nH]c(C(=O)Nc2nc3ccccc3s2)c1[N+](=O)[O-]	92*	16	96*	4	91*
COc1cccc(C2C(C(=O)c3cccs3)=C(O)C(=O)N2CCN2CCOCC2)c1OC (configuration not stated)	2	20	-3	-2	3
Cc1cccnc1Nc1nc(-c2ccccn2)cs1	77*	-9	81*	21	75*
Cc1ccc(C(=O)OCC(=O)Nc2ccc(Cl)cn2)s1	-14	7	-15	·	-3
Nc1nn(-c2ccccc2)c(N)c1N=Nc1cccc(F)c1	-4	22	17	-32	-11
Cc1c(N2C(=O)/C(=C/c3ccc(N(C)C)cc3)N(C)C2=S)c(=O)n(-c2ccccc2)n1C	·	44*	·	·	·
CC(C)Nc1nc(NC(C)(C)C)nc(Oc2ccc(=O)n(-c3ccccc3)n2)n1	0	22	-23	60*	5
